# Test results: ChEMBL document CHEMBL3988442, “University of Dundee, Small-Polar-MMV Screening Library” (2021)
# The whole screen tested about 69,000 compounds, of which about 1,000 (1.4%) showed an effect of 50% or more. The sample as a whole holds a higher share of strong results than the screen did.
# Test system: Leishmania donovani
# Assay: Leishmania intramacrophage assay
# Type: functional, organism-based
# Design: scale not given: in the data most compounds retested in dose-response had high values
smiles,measurement,setting,value
COCCN1CCCC(c2ncc(C(=O)N(C)C)c(C)n2)C1 (stereo not given),Percent Effect,"30.3 µM, […]",-9.482%
COCCC(=O)N1CCC2(COCc3c(C)nc(NCC4CC4)nc32)C1 (stereo not given),Percent Effect,"30 µM, 30.03 µM",4.108%
Cc1nc(NCC2CC2)nc2c1COCC21CCN(C(=O)NC(C)C)C1 (stereo not given),Percent Effect,"30.3 µM, […]",52.42%
Cc1nc(NCC2CC2)nc2c1COCC21CCN(C(=O)C(C)(C)C)C1 (stereo not given),Percent Effect,"30.3 µM, […]",-5.86%
Cn1ccnc1CN1CCC2(CC1)COC2.O=C(O)C(F)(F)F,Percent Effect,"30.3 µM, […]",21.73%
O=C(CN1CCOc2ccccc2C1)NCc1cc2n(n1)CCNC2,Percent Effect,"30.3 µM, […]",5.311%
O=C(CN1CC(c2ccccc2)CC1=O)NCc1cc2n(n1)CCNC2 (stereo not given),Percent Effect,"30.3 µM, […]",29.23%
O=C(CN1CCC(c2ccccc2)CC1)NCc1cc2n(n1)CCNC2,Percent Effect,"30.3 µM, […]",55.19%
c1ccc(C2CCCN(Cc3cc4n(n3)CCNC4)CC2)cc1 (stereo not given),Percent Effect,"30.3 µM, […]",58.47%
CC(=O)N1CC[C@H]2OCC[C@@]2(C(=O)NCCc2ccccn2)C1.O=C(O)C(F)(F)F,Percent Effect,"30.3 µM, […]",-0.5887%
CNc1snc(C)c1C(=O)N1CCCC(n2cccn2)C1 (stereo not given),Percent Effect,30 µM,20.79%
N#Cc1ccccc1N1CCCN(C(=O)CCc2ccco2)CC1,Percent Effect,"30.3 µM, […]",17.14%
CN(C(=O)C1(C#N)CCCCC1)c1nccs1,Percent Effect,"30.3 µM, […]",12.59%
Cc1ccoc1C(=O)N1Cc2c(Cn3ccnc3)nn(C)c2C1.O=C(O)C(F)(F)F,Percent Effect,"30.3 µM, […]",12.09%
Cn1nc(Cn2ccnc2)c2c1CN(C(=O)c1ccoc1)C2.O=C(O)C(F)(F)F,Percent Effect,"30.3 µM, […]",54.37%
Cn1nc(Cn2ccnc2)c2c1CN(Cc1ccoc1)C2.O=C(O)C(F)(F)F.O=C(O)C(F)(F)F,Percent Effect,"30.3 µM, […]",2.195%
COCc1nc2n(n1)CCCC2Nc1nc(C)ns1 (stereo not given),Percent Effect,"30.3 µM, […]",-12.79%
O=C(CC1CCC2(CC1)CCN(Cc1nccs1)CC2)N1CC=CC1,Percent Effect,"30.3 µM, […]",-13.52%
CC(C)(C)c1nc(CNc2ccccc2SCCC(N)=O)cs1,Percent Effect,"30.3 µM, […]",-34.53%
NC(=O)C(NC(=O)CCc1ccc(Cl)s1)c1ccccc1 (stereo not given),Percent Effect,"30.3 µM, […]",20.24%
NC(=O)CCSc1ccccc1NCc1ccc(Cl)s1,Percent Effect,"30.3 µM, […]",57.16%
NC(=O)C(NCc1ccc(Cl)s1)c1ccccc1 (stereo not given),Percent Effect,"30.3 µM, […]",22.99%
Cc1ccc(CNc2ccccc2SCCC(N)=O)s1,Percent Effect,"30.3 µM, […]",58.74%
CC(C)(C)c1ncc(CNc2ccccc2SCCC(N)=O)s1,Percent Effect,"30.3 µM, […]",-11.51%
Cc1nn(C)c(C)c1CN(C)C(=O)c1cccc(CCC(C)(C)O)c1,Percent Effect,"30.3 µM, […]",45.36%
O=C(O)C(F)(F)F.O=C(c1ccc[nH]1)N1CCCn2c(CNC3CCC3)nnc2C1,Percent Effect,"30.3 µM, […]",19.78%
Cc1ccccc1-c1cncc(C2CCN(C3CCOCC3)CC2)n1,Percent Effect,"30.3 µM, […]",-12.97%
C1CCC(c2nc3c(c(N4CC(N5CCOCC5)C4)n2)CCNCC3)C1,Percent Effect,"30.3 µM, […]",33.91%
NCC1CCN(c2nc(C3CCCC3)nc3c2CCNCC3)C1 (stereo not given),Percent Effect,"30.3 µM, […]",-3.279%
C1CCC(c2nc3c(c(N4CCN5CCCC5C4)n2)CCNCC3)C1 (stereo not given),Percent Effect,"30.3 µM, […]",52.04%
CCc1cn[nH]c1C1CCN(c2cc(C)c3cccc(OC)c3n2)CC1,Percent Effect,"30.3 µM, […]",13.27%
COCCNC(=O)c1nc(-c2cn(C)cn2)n2ccccc12,Percent Effect,"30.3 µM, […]",36.99%
Cn1cnc(-c2nc(C(=O)NCCN3CCOCC3)c3ccccn23)c1,Percent Effect,"30.3 µM, […]",40.37%
Cn1cnc(-c2nc(C(=O)NCCN3CCCC3)c3ccccn23)c1,Percent Effect,"30.3 µM, […]",50.91%
COCCN1CCN(Cc2nccs2)[C@H]2CS(=O)(=O)C[C@H]21,Percent Effect,"30.3 µM, […]",-6.4%
O=C(NCCC(=O)N1CCCC1)c1nn(-c2ccccc2F)cc1O,Percent Effect,"30 µM, 30.03 µM",-0.1897%
Cc1ncsc1CCC(=O)N1CCn2cccc2C1c1cccnc1 (stereo not given),Percent Effect,"30.3 µM, […]",18.51%
CN(Cc1cnc(C(C)(C)C)nc1)Cc1nc2ccc(F)cc2[nH]1,Percent Effect,"30.3 µM, […]",52.7%
Cc1ccc(CN(C)Cc2nc3ccc(F)cc3[nH]2)cn1,Percent Effect,"30.3 µM, […]",12.06%
CNS(=O)(=O)c1ccc(CN(C)Cc2nc3ccc(F)cc3[nH]2)cc1,Percent Effect,"30.3 µM, […]",-17.23%
Cc1c(C(=O)NCC2CCS(=O)(=O)C2)cnn1-c1ccccc1 (stereo not given),Percent Effect,"30.3 µM, […]",-5.688%
CN(C)C(=O)c1cccnc1-c1ccc2c(c1)OCO2,Percent Effect,"30.3 µM, […]",11.7%
C[C@@H]1CN(Cc2cc3ccccc3n2C)CC[C@]1(C)O,Percent Effect,"30.3 µM, […]",19.22%
C[C@@H]1CN(Cc2cc3ccccc3n2C)CC[C@@]1(O)C1CC1,Percent Effect,"30.3 µM, […]",34.38%
Cc1ccc2c(c1)cc(CN1CC[C@](C)(O)[C@H](C)C1)n2C,Percent Effect,"30.3 µM, […]",50.4%
CC(C(=O)N1CCN(CCOc2ccccc2)CC1)n1cncn1 (stereo not given),Percent Effect,"30.3 µM, […]",10.7%
CCOCC1CN(S(=O)(=O)C2CC2)Cc2cnn(C)c21 (stereo not given),Percent Effect,"30.3 µM, […]",-42.59%
CN(CC(=O)N1CCCC1)C(=O)c1ccccc1Nc1ccccc1,Percent Effect,"30.3 µM, […]",-2.979%
CCc1cnc(N)nc1NC(C)c1ccc(C)c(C)c1 (stereo not given),Percent Effect,"30.3 µM, […]",88.85%
CCc1cnc(N)nc1N[C@@H](C)c1ncccc1C,Percent Effect,"30.3 µM, […]",22.19%
CCc1cnc(N)nc1NC(C)c1cnn(C)c1 (stereo not given),Percent Effect,"30.3 µM, […]",1.659%
CC(C)OC[C@H]1CCC[C@]12CN(S(=O)(=O)c1cn(C)cn1)CCO2,Percent Effect,"30.3 µM, […]",9.701%
NC(c1ccc(F)cc1)c1cccs1 (stereo not given),Percent Effect,"30.3 µM, […]",6.777%
CN(C)CCO[C@@H]1CC[C@H]2[C@H]1OCCN2C(=O)c1ccccc1F,Percent Effect,"30.3 µM, […]",24.56%
CC(C)c1nccc(CN2CCC(O)(CN3CCCCC3)C2)n1 (stereo not given),Percent Effect,"30.3 µM, […]",18.94%
CCC1C(=O)NCCN1c1ccnc(C(C)(C)C)n1 (stereo not given),Percent Effect,"30.3 µM, […]",-23.65%
CC(C)(C)c1nccc(C2(c3ccccc3Cl)CCNCC2)n1,Percent Effect,"30.3 µM, […]",98.02%
Clc1ccccc1C1(c2ccnc(-c3ccncc3)n2)CCNCC1,Percent Effect,"30 µM, 30.03 µM",69.77%
CC(C)c1nccc(C2(c3ccccc3Cl)CCNCC2)n1,Percent Effect,"30.3 µM, […]",86.79%
O=c1[nH]cccc1-c1nccc(C2(c3ccccc3Cl)CCNCC2)n1,Percent Effect,"30.3 µM, […]",3.768%
CC(C)c1nccc(CN2CCCC(O)(CN3CCCC3)C2)n1 (stereo not given),Percent Effect,"30.3 µM, […]",-4.495%
Clc1ccccc1C1(c2ccnc(-c3ncccn3)n2)CCNCC1,Percent Effect,"30 µM, 30.03 µM",15.9%
CC(C)CSCCN1CCN(S(C)(=O)=O)CC1,Percent Effect,"30.3 µM, […]",-11.46%
O=C(c1ccccc1)N1C[C@@H]2CC[C@H](C1)N(C(=O)CN1CCOCC1)C2,Percent Effect,"30.3 µM, […]",12.92%
CCNc1c(C#N)c(=O)n(C)c(=O)n1C,Percent Effect,"30.3 µM, […]",22.41%
OC1CCN(c2ccnc(NCCc3ccccc3Cl)n2)CC1,Percent Effect,"30.3 µM, […]",-1.281%
OC1CCN(c2ccnc(NCCc3ccccc3Cl)n2)C1 (stereo not given),Percent Effect,"30.3 µM, […]",64.18%
OC1CCN(c2ccnc(NCCN3CCc4ccccc4C3)n2)C1 (stereo not given),Percent Effect,"30.3 µM, […]",47%
Cn1cc(C(=O)Nc2cccc(CCN3CCCC3)c2)ccc1=O,Percent Effect,"30.3 µM, […]",25.83%
Cc1ccc(F)c(C(=O)Nc2cccc(CCN3CCCC3)c2)c1,Percent Effect,"30.3 µM, […]",51.62%
Cc1cc(=O)c(C(=O)Nc2cccc(CCN3CCCC3)c2)c[nH]1,Percent Effect,"30.3 µM, […]",12.01%
CN(C(=O)c1cccc2[nH]ncc12)C1CCN(c2ccccn2)CC1,Percent Effect,"30 µM, 30.03 µM",-37.63%
COc1cc(CNCc2ccnc(N3CCOCC3)c2)cc(OC)c1,Percent Effect,30 µM,28.31%
COc1cc(CNCc2ccnc(N3CCOCC3)c2)cc(Cl)c1OC,Percent Effect,"30 µM, 30.03 µM",26.59%
COc1c(C)cc(CNCc2ccnc(N3CCOCC3)c2)cc1C.Cl,Percent Effect,30 µM,54.99%
O=C(CCc1ccco1)Nc1ncn(CC(=O)N2CCCCCC2)n1,Percent Effect,"30.3 µM, […]",4.673%
Cn1ncc2c(N[C@H]3CCCC[C@@H]3O)nc(C(C)(C)C)nc21,Percent Effect,"30.3 µM, […]",44.26%
Cn1ncc2c(NC3CCCN(C(=O)C4CC4)C3)nc(C(C)(C)C)nc21 (stereo not given),Percent Effect,"30.3 µM, […]",-38.63%
Cn1ncc2c(N[C@H]3CC[C@@H](N)CC3)nc(C(C)(C)C)nc21,Percent Effect,"30.3 µM, […]",100.6%
CSCC[C@@H]1CN2CCC[C@H]2CN1Cc1cn(C)nc1C,Percent Effect,"30.3 µM, […]",-2.658%
O=C(COCc1nc(-c2ccncc2)no1)N1CCCC1,Percent Effect,"30 µM, 30.03 µM",18.4%
CC1CCCCN1C(=O)COCc1nc(-c2ccncc2)no1 (stereo not given),Percent Effect,"30.3 µM, […]",55.9%
O=C(COCc1nc(-c2ccncc2)no1)N1CCCCC1,Percent Effect,"30.3 µM, […]",-11.93%
O=C(Nc1cccc(F)c1)C1CCN(Cc2noc(C3CC3)n2)CC1,Percent Effect,"30.3 µM, […]",33.46%
CN(Cc1ccc(C(=O)O)cc1)C(=O)c1sccc1OC(F)F,Percent Effect,"30.3 µM, […]",18.71%
CCC1(CO)CCCN(C(=O)c2cc(COc3cccc(F)c3)[nH]n2)C1 (stereo not given),Percent Effect,"30.3 µM, […]",65.29%
CCC1(CO)CCCN(C(=O)c2cc(COc3ccccc3F)[nH]n2)C1 (stereo not given),Percent Effect,"30.3 µM, […]",-9.881%
CCC1(CO)CCN(C(=O)c2cc(COc3ccccc3F)[nH]n2)CC1,Percent Effect,"30.3 µM, […]",-10.91%
Cc1cccc(CN2CCn3c(COc4ncccn4)nnc3C2)n1,Percent Effect,"30.3 µM, […]",26.49%
COCCn1cc(CCC(=O)Nc2c(C)nn(C)c2C)c2ccccc21,Percent Effect,"30.3 µM, […]",-5.699%
CC(C)c1nc(CN(C)C2CCN(CCc3ccncc3)C2)no1 (stereo not given),Percent Effect,30 µM,35.17%
CC(C)c1nc(CN(C)C(=O)[C@H](N)Cc2ccc(Cl)cc2)cs1,Percent Effect,"30.3 µM, […]",64.25%
CC(C)C[C@@H](N)C(=O)N(C)Cc1csc(C(C)C)n1,Percent Effect,"30.3 µM, […]",18.19%
CC(C)c1nc(CN(C)C(=O)C(O)c2ccc(Cl)cc2)cs1 (stereo not given),Percent Effect,"30.3 µM, […]",-6.394%
CN1CCN(C(=O)CC2CCN(CCc3ccccn3)CC2)CC1,Percent Effect,"30 µM, 30.03 µM",28.67%
COC[C@@H]1CCCN1C(=O)c1cc(-c2cccc(OC)c2)n[nH]1,Percent Effect,"30.3 µM, […]",15.97%
O=C(CCCn1cnc2ccccc2c1=O)Nc1nc[nH]n1,Percent Effect,"30.3 µM, […]",-11.87%
CC(C)c1ccc(S(=O)(=O)N2CSCC2C(=O)NCC(F)(F)F)cc1 (stereo not given),Percent Effect,30 µM,31.97%
CC(C)CCCNC(=O)Nc1ccc(C(N)=O)c(Cl)c1,Percent Effect,30 µM,-4.358%
O=C(Cc1ccncc1)N1CCC2(CC1)CC(c1ccccc1)CO2.O=C(O)C(F)(F)F (stereo not given),Percent Effect,"30.3 µM, […]",68.9%
O=C(Cc1ccccc1)N1CCC2(CC1)CN(c1ncccn1)CCO2,Percent Effect,"30.3 µM, […]",60.82%
CC1COC2(CCN(C(=O)Cc3ccncc3)CC2)C1.O=C(O)C(F)(F)F (stereo not given),Percent Effect,"30.3 µM, […]",9.251%
O=C(Cc1ccccn1)N1CCC2(CC1)CN(c1ncccn1)CCO2.O=C(O)C(F)(F)F.O=C(O)C(F)(F)F,Percent Effect,"30.3 µM, […]",12.21%
O=C(CC1CC1)N1CCC2(CC1)CN(c1ncccn1)CCO2,Percent Effect,"30 µM, 30.03 µM",2.315%
Cn1cc(C2COC3(CCN(C(=O)Cc4ccccc4)CC3)C2)cn1 (stereo not given),Percent Effect,"30.3 µM, […]",7.925%
